Bioassay records deposited in PubChem by several laboratories.
tim23-1 inh = inhibits growth of tim23-1 mutant yeast. S. cerevisiae tim23-1 growth, BacTiter-Glo luminescence, 24 h. inhibition, % at 20 µM. 330,000 tested, 1.3% active. AID 463212;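 active means growth inhibition of the mutant yeast at or above 50%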;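 further: temperature-sensitive mutant grown at 25 °C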
SKKanGAS inh = SKKanGAS growth inhibition; S. pyogenes SKKanGAS, kanamycin growth, BacTiter-Glo, 6 h; inhibition, % at 7.5 µM; 300,000 tested, 1.3% active;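 active means mean replicate score, as percent of positive control median, at least 50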;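 further: strain carries kanamycin resistance gene driven by streptokinase promoter and grows in 40 µg/ml kanamycin; loss of luminescence reflects streptokinase promoter inhibition or plain growth inhibition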
tim10-1 inh = tim10-1 yeast growth inhibition; S. cerevisiae tim10-1 ts strain growth, BacTiter-Glo, 24 h; inhibition, % at 20 µM; 330,000 tested, 2.2% active; AID 463190;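 active means inhibition of at least 40%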;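 further: mutant grown at 25 °C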
NALP3 yeast inh = inhibitors of NALP3 inflammasome in yeast; Yeast reconstituted NLRP3/ASC/caspase-1, beta-gal luminescence, 24 h; inhibition, % at 10 µM; 330,000 tested, 0.39% active;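 active means inhibition of 50% or more; inactive means inhibition below 50%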
TIM10 inh = TIM10 yeast growth inhibition; S. cerevisiae TIM10 strain growth, BacTiter-Glo luminescence, 24 h; inhibition, % at 10 µM; 330,000 tested, 1.4% active; AID 463195;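 active means inhibition of 40% or more at the single tested concentration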;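 further: wild-type TIM10 isogenic control strain grown at permissive 25 °C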
PfHsp90 yeast 2 = reduces growth (ATP signal) of yeast expressing P. falciparum Hsp90 | AID 504621 | inhibition, % at 9.4 µM | S. cerevisiae expressing PfHsp90, BacTiter-Glo ATP, 48 h; yeast lacking PDR1 and PDR3 efflux regulators | 310,000 tested, 0.32% active;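 active means every replicate shows inhibition above about 80%, whatever the replicate mean, limit read from the data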
tim10-1 confirm = confirmation of tim10-1 mutant yeast growth inhibitors | shares compounds with tim10-1 inh | S. cerevisiae tim10-1 ts strain growth, BacTiter-Glo, 24 h | inhibition, % at 20 µM | 7,400 tested, 56% active;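 active means inhibition of yeast growth at or above a set limit in either of two repeat tests at 20 µM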;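 further: tim10-1 mutant grown at permissive 25 °C to find synthetic lethal compounds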
Numbers stand for hits; . = inactive; / = not tested or not shown. This is a sample that favours compounds with a hit; in the whole collection about 4.6% have one here.

SMILES | tim23-1 inh | SKKanGAS inh | tim10-1 inh | NALP3 yeast inh | TIM10 inh | PfHsp90 yeast 2 | tim10-1 confirm
O=C(N/N=C\c1ccc(Cl)s1)c1ccc(Cn2cccn2)o1 | . | . | . | . | . | . | /
Cc1ccc(OCC(=O)Nc2cnn(CCCC(=O)O)c2)c([N+](=O)[O-])c1 | . | . | . | . | . | . | /
Cc1ccc(CN2CCSc3ccc(C(=O)N4CCOCC4)cc32)cc1 | . | . | 41 | . | . | . | .
Cc1c2c(c(C)n1C)C(C(=O)NC1CCCCC1)N(Cc1ccccc1)C2=O (configuration not stated) | . | . | 45 | . | . | . | 39
O=C(Nc1nnc(-c2ccncc2)o1)c1ccccc1 | . | . | . | . | . | . | /
COc1ccc2[nH]cc(CCNC(=O)COc3ccc4ccc(=O)oc4c3)c2c1 | . | . | . | . | . | . | /
CCn1c2ccccc2c2c3ncc4cccn4c3ccc21 | . | . | 49 | . | . | . | 30
COc1cc2c(cc1OC)/C(=C/c1ccc(Br)cc1)C(=O)OC2 | . | . | 43 | . | . | . | .
O=C(CSc1nnc(COc2ccccc2)n1-c1ccccc1)c1ccccc1 | . | . | 40 | . | . | . | .
CCOC(=O)C(C)Oc1c(C(=O)OC)sc2ncccc12 (configuration not stated) | . | . | . | . | . | . | /
O=c1cc(O)c2c(=O)n(C3CCCCC3)c3ccccc3c2o1 | . | . | . | . | . | / | /
CC(C)c1ccc(Nc2c([N+](=O)[O-])c(=O)n(C)c3ccccc23)cc1 | . | . | 50.8 | . | . | . | 52.2
COC(=O)c1ccc(CSc2nnc(NC(=O)C3CC(=O)N(Cc4ccc(C)cc4)C3)s2)cc1 (configuration not stated) | . | . | . | . | . | . | /
Cc1ccc(S(=O)(=O)CCC(=O)OCC(=O)Nc2cc(S(=O)(=O)N3CCOCC3)ccc2C)cc1 | . | . | . | . | . | / | /
CC1(c2ccccc2)CC(C)(C)n2c(O)c(C3=NC(=S)NC3=O)c3cccc1c32 (configuration not stated) | . | . | . | . | . | . | /
O=Cc1ccc2ccc3cccnc3c2n1 | . | . | 42 | . | . | . | .
O=C(Cc1ccccc1F)c1ccc(O)cc1O | . | . | 43 | . | . | . | 31
COc1ccc([C@H]2CC(=O)C=C(c3ccc4[nH]ccc4c3)C2)cc1OC | . | / | . | . | . | . | /
CC(=O)Nc1ccc(NC(=O)C(Cc2ccccc2)NC(=O)C2CCC(C)CC2)cc1 (configuration not stated) | . | . | . | . | . | / | /
COc1cccc(OC)c1OCC(=O)Nc1ccc(S(=O)(=O)N2CCCC2)cc1 | . | / | . | . | . | / | /
S=C(Nc1cccc(Cl)c1)NC1CCCCC1 | . | . | . | . | . | . | /
CC1(C)CC(=O)c2sc(NC(=O)CCS(=O)(=O)c3ccccc3)nc2C1 | . | . | 46 | . | . | . | 37
COC(=O)c1c(NC(=O)Cn2cnc([N+](=O)[O-])n2)sc2c1CCC(C)C2 (configuration not stated) | . | . | 50 | . | . | . | .
O=C(COC(=O)CCc1ccc(S(=O)(=O)N2CCOCC2)cc1)NC(=O)NC1CCCCC1 | . | . | . | . | . | . | /
S=C(Nc1ccccc1Cl)N(Cc1ccccc1)Cc1ccccn1 | . | . | 47 | . | . | . | .
SMILES | tim23-1 inh | SKKanGAS inh | tim10-1 inh | NALP3 yeast inh | TIM10 inh | PfHsp90 yeast 2 | tim10-1 confirm
CO/N=C/c1ccc(Oc2ccc([N+](=O)[O-])cc2[N+](=O)[O-])c(OC)c1 | . | . | 43.7 | . | . | . | 33.6
COC(=O)C1=C(C(=O)OC)[C@@H]2N(C)c3ccccc3[C@@]23C[C@@H](C(=O)OC)N(C(=O)c2cccs2)C3=N1 | . | . | . | . | . | . | /
COc1ccc(NC(=O)Cc2c(C)n(C(=O)c3ccc(Cl)cc3)c3ccc(OC)cc23)cc1 | . | . | . | . | . | . | /
COc1cc(NC(=O)C2=C(N3CCOCC3)/C(=C/c3ccc(Cl)cc3)CC2)cc(OC)c1OC | . | . | 44 | . | . | . | 44
C(=NN=C1c2ccccc2-c2ccccc21)c1ccc2c(c1)OCO2 | / | / | / | / | / | . | /
O=C(N/N=C/c1ccc2cccc(OCc3ccccc3)c2n1)c1ccc(Cl)cc1 | . | . | . | . | . | . | /
Cc1ccc2c(c1)COc1c3ccc(C(=O)O)cc3nn1-2 | . | . | . | . | . | . | /
Cc1ccc(NC(=O)C(C)N2C(=O)c3ccccc3C2=O)cc1C (configuration not stated) | . | . | . | . | . | . | /
CC1(C)Cc2c(sc3c2c(=O)n(-c2cccc(Cl)c2)c(=O)n3CC(N)=O)CO1 | . | . | . | . | . | . | /
CCCCOC(=O)CCn1c(=S)oc2ccccc21 | . | . | . | . | . | . | /
CCN(c1ccc(N=Cc2c(O)n(Cc3ccc(OC)cc3)c(=O)c3ccccc23)cc1)C(C)C | / | / | / | / | / | . | /
O=C(NCCc1ccco1)c1cc(COc2cccc(C(F)(F)F)c2)on1 | . | . | . | . | . | . | /
COc1ccc(OC)c(-c2cc(C(=O)Nc3c(C)nn(Cc4ccccc4)c3C)no2)c1 | . | . | 41.1 | . | . | . | .
Cc1sc2nc(SCc3ccccc3)n(Cc3ccco3)c(=O)c2c1C | . | . | . | . | . | . | /
CSc1nc(-c2ccccc2)cn1-c1ccc(NC(C)=O)cc1 | . | . | 46 | . | . | . | 31
Cc1ccc(NC(=S)N2CCCC(c3nc4ccccc4[nH]3)C2)cc1 (configuration not stated) | . | . | . | . | . | . | /
Oc1ccccc1C=NNC(=S)Nc1ccc(F)cc1 | / | / | / | / | / | . | /
C=CCNC(=O)COC(=O)c1c2c(nc3ccccc13)CCC2 | . | . | . | . | . | . | /
Cc1c(C(=O)C(=O)N2CCCc3ccccc32)c2ccccc2n1C | . | . | 43 | . | . | . | .
COc1ccc(CCn2c(-c3ccco3)nc3nc4ccccc4nc32)cc1 | . | . | 41 | . | . | . | .
CCOc1ccc(-n2cc(-c3ccccc3)c3c(=O)[nH]cnc32)cc1 | . | . | 54.5 | . | . | . | 39.6
COc1cc2c(cc1OC)CN(C(=O)c1ccc(Cl)c(S(=O)(=O)N3CCCC3)c1)CC2 | . | / | . | . | . | . | /
O=C1OCCN1C(=O)[C@H]1[C@H](c2ccc(F)cc2)C(c2cccc(Cl)c2)=NN1c1ccccc1 | . | / | . | / | . | . | /
COc1cc(OC)nc(Oc2ccc(N)c(C)c2)n1 | . | . | . | . | . | . | /
